Reference: PubChem BioAssay (NCI)
This is part of a sample that, as a whole, favours compounds with a hit. Of some 83,000 tested, about 20% had one in any assay.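 Growth was measured after 48 h exposure to one concentration of compound in 96-well plates. Values under 10 count as active.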 Values without a mark were called inactive. Calls of active or inactive are those of the source.

What was measured:
Experiment in all cases: NCI-60 one-dose screen, 48 h (100 = growth as untreated, 0 = no growth, -100 = all killed)
Settings in all cases: 10 µM unless noted
[1] = system: NCI-H23 lung
[2] = system: NCI-H226 lung
[3] = system: NCI-H322M lung
[4] = system: HOP-62 NSCLC
[5] = system: NCI-H460 lung
[6] = system: HOP-92 NSCLC
[7] = system: NCI-H522 lung
[8] = system: A549/ATCC NSCLC
[9] = system: 786-0 renal
[10] = system: COLO 205 colon
[11] = system: DU-145 prostate
[12] = system: K-562 leukemia
[13] = system: MALME-3M melanoma
[14] = system: MDA-MB-231 breast
[15] = system: RXF 393 renal
[16] = system: SF-268 CNS
[17] = system: SF-295 CNS
[18] = system: SF-539 CNS
[19] = system: UACC-257 melanoma
[20] = system: M14 melanoma

SMILES	growth [1]	growth [2]	growth [3]	growth [4]	growth [5]	growth [6]	growth [7]	growth [8]	growth [9]	growth [10]	growth [11]	growth [12]	growth [13]	growth [14]	growth [15]	growth [16]	growth [17]	growth [18]	growth [19]	growth [20]
CC1(C)CC[C@]2(C(=O)Nc3ccccn3)CC[C@]3(C)C(=CC[C@@H]4[C@@]5(C)C/C(=C/c6cccnc6)C(=O)C(C)(C)[C@@H]5CC[C@]43C)[C@H]2C1	35.9%	47.8%	79.1%	54.7%	10.6%	57.7%	30.5%	27.3%	43.2%	4.76% (active)	53.2%	18.7%	48.3%	73.2%	33.3%	53.5%	38.1%	51.6%	26.2%	35.6%
O=C(CCN1C(=O)/C(=C/c2ccc(Cl)cc2)SC1=S)NCCCN1CCOCC1	101%	98.2%	104%	101%	102%	102%	88.9%	102%	107%	108%	106%	97.8%	100%	100%	109%	95.7%	95.2%	93.7%	102%	
Nc1ccc(-c2cc3c(NCc4ccccc4)ncnc3s2)cc1	66.6%	65.9%	60.7%	92.1%	90.7%	85.5%	72.5%	70.9%	79.2%	108%	55.8%	61.8%	91.3%	86%	74.2%	86.9%	83.5%	86%	85.8%	
COc1ccc(C2CC(c3ccc(Cl)cc3)=NN2/C=C2\SC(=S)N(NC(=O)Cc3ccccc3Nc3c(Cl)cccc3Cl)C2=O)cc1 (centres undefined)	80.1%	68.8%	85%	79.1%	81.8%	-2.84% (active)	65.7%	57.8%	-55.2% (active)	30%	72.5%	1.36% (active)	60.5%	42.1%	66.2%	62.9%	88%	71.1%	88.5%	
Cc1ccc(-c2onc3c(=O)[nH]nc(-c4ccccc4)c23)cc1	22.8%	61.6%	56.9%	26.5%	19.1%	31.8%	-19.5% (active)	31.5%	37.1%	7.07% (active)	19.4%	14.7%	82.6%	34.9%	31.8%	48.6%	23.7%	-4.93% (active)	47.3%	23.2%
N#CN1CC[C@H](C(=O)Nc2cc3cc(C(N)=O)ccc3cn2)C1	-8.58% (active)	-10% (active)	13.6%	-27.1% (active)	6.93% (active)	-6.94% (active)	-50% (active)	1.68% (active)	4.19% (active)	-70.1% (active)	7.18% (active)	2.99% (active)	-21.8% (active)	-0.49% (active)	-52.3% (active)	-9.68% (active)	2.85% (active)	-35.9% (active)	-27.9% (active)	
CC(=O)Nc1ccc(-n2c(O)c(/C=N/NC(=O)Cc3ccccc3Nc3c(Cl)cccc3Cl)sc2=S)cc1	95.4%	104%	102%	99.7%	101%	92.7%	94.2%	101%	102%	119%	105%	94.6%	108%	107%	105%	94.4%	99.4%	98.4%	103%	
CCCN1CCN(c2ccc3nc(-c4ccc5nc(-c6ccc(OCC)cc6)[nH]c5c4)[nH]c3c2)CC1	19.5%	65.1%	60.6%	55.7%	-76.8% (active)	39.3%	-3.11% (active)	-71.4% (active)	16.3%	-32% (active)	21.2%	-47.4% (active)	0.636% (active)	84.8%	-31.3% (active)	68.6%	41.4%	58.3%	39.7%	
